Assay results from PubChem BioAssay AID1159580 (chemical genetic matrix, 2015).
Where “and” joins values, the source holds several entries; their conditions need not be identical. Equal entries are not always repeated. The whole screen tested about 5,500 compounds, of which about 2,000 (36%) were called active. Roughly 18% stayed inconclusive and do not appear here. Rule as the data show it: active = normalized growth mostly below about 0.91 (no sharp cut-off); inconclusive = no clear call, values can overlap the other calls; inactive = mostly above about 0.92. The list shows a part of the results.

Assay: chemical genetic growth profiling, strain panel (AID 1159580);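 also: tested at 20 µM; growth read once vehicle control cultures reached saturation at 30 °C; 1 = growth at the plate median or of vehicle wells; lower values mean less growth of the strain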
Conditions: S. cerevisiae deletion strains, growth OD

Measured: normalized growth

CC(C(=O)O)c1ccc(N2Cc3ccccc3C2=O)cc1 (configuration not stated)
inactive: locus YAL021C, strain ccr4, active compounds read low 0.994 | locus YAL026C, strain drs2, active compounds read low 1 | locus YAL030W, strain snc1, active compounds read low 0.994 | locus YBL061C, strain skt5, active compounds read low 0.983 | locus YBR009C, strain hhf1, active compounds read low 0.97 | locus YBR021W, strain FUR4, active compounds read low 1.01 | locus YBR023C, strain chs3, active compounds read low 0.966 | locus YBR171W, strain sec66, active compounds read low 0.971 | locus YBR229C, strain ROT2, active compounds read low 1.01 | locus YBR231C, strain swc5, active compounds read low 0.993 | locus YBR279W, strain paf1, active compounds read low 0.972 | locus YCL011C, strain gbp2, active compounds read low 0.946 | locus YCL016C, strain dcc1, active compounds read low 0.956 | locus YCL029C, strain bik1, active compounds read low 0.996 | locus YCL061C, strain MRC1, active compounds read low 0.986 | locus YCL069W, strain vba3, active compounds read low 0.994 | locus YCR088W, strain abp1, active compounds read low 0.987 | locus YDL005C, strain med2, active compounds read low 0.991 | locus YDL035C, strain GPR1, active compounds read low 1.02 | locus YDL040C, strain nat1, active compounds read low 0.989 | locus YDL074C, strain BRE1, active compounds read low 1.02 | locus YDL101C, strain DUN1, active compounds read low 1.01 | locus YDL185W, strain tfp1, active compounds read low 0.989 | locus YDL192W, strain arf1, active compounds read low 0.99 | locus YDR001C, strain nth1, active compounds read low 0.99 | locus YDR069C, strain doa4, active compounds read low 0.993 | locus YDR101C, strain arx1, active compounds read low 1 | locus YDR137W, strain rgp1, active compounds read low 0.988 | locus YDR159W, strain sac3, active compounds read low 1.05 | locus YDR162C, strain NBP2, active compounds read low 1.01 | locus YDR195W, strain ref2 1.01 | locus YDR297W, strain sur2, active compounds read low 0.99 | locus YDR318W, strain mcm21, active compounds read low 0.99 | locus YDR334W, strain swr1, active compounds read low 0.986 | locus YDR335W, strain msn5, active compounds read low 0.993 | locus YDR388W, active compounds read low 0.992 | locus YDR392W, strain spt3, active compounds read low 0.988 | locus YDR502C, strain sam2, active compounds read low 1 | locus YEL003W, strain gim4, active compounds read low 1.01 | locus YEL037C, strain rad23, active compounds read low 0.975 | locus YEL061C, strain CIN8 (second series), active compounds read low 0.99 | locus YEL061C, strain CIN8, active compounds read low 1.01 | locus YER015W, strain faa2, active compounds read low 1 | locus YER016W, strain bim1, active compounds read low 0.993 | locus YER110C, active compounds read low 0.994 | locus YER111C, strain swi4, active compounds read low 0.985 | locus YER155C, strain BEM2 (second series), active compounds read low 0.948 | locus YER155C, strain BEM2, active compounds read low 1.02 | locus YER167W, strain BCK2, active compounds read low 1.01 | locus YFR010W, strain ubp6, active compounds read low 1 | locus YGL078C, strain dbp3, active compounds read low 0.985 | locus YGL086W, strain mad1, active compounds read low 1.01 | locus YGL167C, strain pmr1, active compounds read low 0.991 | locus YGL173C, strain kem1, active compounds read low 0.997 | locus YGL227W, strain vid30, active compounds read low 0.988 | locus YGL240W, strain doc1, active compounds read low 1 | locus YGL248W, strain PDE1, active compounds read low 1.02 | locus YGL253W, strain hxk2, active compounds read low 1 | locus YGR135W, strain pre9, active compounds read low 0.971 | locus YGR252W, strain gcn5, active compounds read low 0.938 | locus YHR013C, strain ard1, active compounds read low 0.961 | locus YHR027C, strain rpn1, active compounds read low 0.986 | locus YHR030C, strain SLT2, active compounds read low 1.01 and 0.993 | locus YHR079C, strain IRE1 (second series), active compounds read low 1.01 | locus YHR079C, strain IRE1, active compounds read low 0.987 | locus YHR094C, strain hxt1, active compounds read low 0.987 | locus YHR129C, strain ARP1, active compounds read low 1.02 | locus YHR142W, strain chs7, active compounds read low 0.941 | locus YHR200W, strain rpn10, active compounds read low 1 | locus YIL066C, strain RNR3, active compounds read low 1.02 | locus YIL073C, strain SPO22, active compounds read low 1 | locus YIL125W, strain kgd1, active compounds read low 0.984 | locus YIR030C, strain dcg1, active compounds read low 0.996 | locus YJL092W, strain hpr5, active compounds read low 0.959 | locus YJL095W, strain BCK1 (second series), active compounds read low 0.994 | locus YJL095W, strain BCK1, active compounds read low 1.01 and 0.986 | locus YJL115W, strain asf1, active compounds read low 0.982 | locus YJL129C, strain trk1, active compounds read low 0.965 | locus YJL134W, strain LCB3, active compounds read low 1.01 | locus YJL154C, strain vps35, active compounds read low 0.987 | locus YJL164C, strain tpk1, active compounds read low 0.988 | locus YJL166W, strain qcr8, active compounds read low 0.987 | locus YJL168C, strain set2, active compounds read low 0.98 | locus YJL187C, strain SWE1 (second series), active compounds read low 1.01 | locus YJL187C, strain SWE1, active compounds read low 0.993 | locus YJR043C, strain POL32, active compounds read low 1.02 | locus YJR066W, strain TOR1, active compounds read low 0.914
